About 380 (29%) of roughly 1,300 compounds were called active. Roughly 37% stayed inconclusive and do not appear here. Calls come from the whole dose curve; as a rule, active = well fitted inhibition curve with a large enough effect; inconclusive = small, poorly fitted or top-dose-only effect; inactive = flat fitted curve, though single readings scatter. The list shows a part of the results.
Target: Thyrotropin receptor (Homo sapiens) (UniProt P16473)
Assay: qHTS for antagonists of the Thyroid Stimulation Hormone Receptor: Hit Validation in Primary Screen; note: nearly all actives have a fitted effect of over 80% in size
Details: TSHR-expressing cells, cAMP antagonist mode; series mostly up to 58 µM
Procedure, shortened: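 TSHR-expressing cells were pretreated with compound, then stimulated with TSH at EC80 (4nM final) for 2 hours at 37 deg C. Cellular cAMP measured by competitive HTRF (anti-cAMP cryptate, cAMP-d2) after 30 min at room temperature.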
Potency is the fitted concentration of half-maximal effect.

Thyrotropin receptor (Homo sapiens), sequence (P16473 whole entry, looked up): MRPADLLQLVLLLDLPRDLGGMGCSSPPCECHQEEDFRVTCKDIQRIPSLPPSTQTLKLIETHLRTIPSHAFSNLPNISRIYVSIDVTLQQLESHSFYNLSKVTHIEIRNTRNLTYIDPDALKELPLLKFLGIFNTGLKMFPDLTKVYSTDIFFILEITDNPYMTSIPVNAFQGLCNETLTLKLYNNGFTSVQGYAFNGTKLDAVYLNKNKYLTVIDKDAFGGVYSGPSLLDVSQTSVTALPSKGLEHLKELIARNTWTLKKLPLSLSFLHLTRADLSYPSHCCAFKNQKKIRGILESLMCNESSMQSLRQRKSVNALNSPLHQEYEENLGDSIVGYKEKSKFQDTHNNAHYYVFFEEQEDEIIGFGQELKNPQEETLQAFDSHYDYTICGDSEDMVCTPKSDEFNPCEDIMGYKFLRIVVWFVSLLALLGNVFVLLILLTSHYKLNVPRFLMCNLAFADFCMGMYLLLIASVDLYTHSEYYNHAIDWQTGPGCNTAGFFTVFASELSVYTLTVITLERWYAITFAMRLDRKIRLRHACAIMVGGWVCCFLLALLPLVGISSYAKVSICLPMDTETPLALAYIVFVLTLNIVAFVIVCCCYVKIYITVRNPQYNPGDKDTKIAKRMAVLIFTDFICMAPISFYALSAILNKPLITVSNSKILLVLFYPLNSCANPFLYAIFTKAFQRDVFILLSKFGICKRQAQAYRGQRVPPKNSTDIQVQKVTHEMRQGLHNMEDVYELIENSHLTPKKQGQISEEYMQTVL

Potency, active:
O=C(/C=C/c1cccc(Cl)c1)c1ccc([N+](=O)[O-])o1 26.9 µM
O=S(=O)(Nc1ccc(O)c(Sc2nc3ccccc3s2)c1)c1cccc2ccccc12 37.9 µM
C=CCSc1nsc(NC(=O)Nc2ccc(F)cc2)n1 7.57 µM
O=C(Oc1c(Br)cc([N+](=O)[O-])cc1Br)c1cccnc1 4.26 µM
COc1ccc(C(=O)c2ccccc2)c2c(O)ccc(C(=O)c3ccccc3)c12 12 µM
c1ccc(CNc2ncnc3scc(-c4cccs4)c23)nc1 21.3 µM
O=C(c1cc(COc2cccc3cnccc23)on1)N1CCCC(CCCO)C1 (stereo unspecified) 13.5 µM
O=C(Nc1ccc(S(=O)(=O)N2CCCCC2)cc1)c1ccc(CN2CCOCC2)cc1 23.9 µM
CC1=C/C(=N\OS(=O)(=O)c2ccccc2)C(C)=CC1=O 4.78 µM
Cc1ccc(C(=O)Nc2ccc(Br)c(C(F)(F)F)c2)cc1 23.9 µM
CN(C)c1ccc(/C=C/c2cc[n+](C)cc2)cc1 37.9 µM
COc1ccc(C(=O)Nc2ccc(Cl)c(S(=O)(=O)Nc3ccccc3OC)c2)cc1 12 µM
O=C(Cn1ncc(Cl)c(Cl)c1=O)N1CCN(S(=O)(=O)c2ccc3ccccc3c2)CC1 9.53 µM
O=[N+]([O-])c1c(NCCO)cc(Sc2nc3ccccc3s2)c2nonc12 23.9 µM
N#Cc1ccc(Nc2nc(-c3ccc(O)cc3O)cs2)cc1C(F)(F)F 23.9 µM
CC[n+]1ccc(/C=C/c2ccc(N(C)C)cc2)c2ccccc21 26.9 µM
Cc1cccc(/C=C/C(=O)c2cc(Br)ccc(=O)c2O)c1 15.1 µM
O=[N+]([O-])c1c(Nc2cccc(O)c2)cc(Cl)c2nonc12 10.7 µM
C=CCC1(CC=C)CCCN1C(=O)c1cc(COc2ccc(C)nc2)on1 15.1 µM
COc1ccc(OC)c2c1C(=O)C(Cl)=C(Cl)C2=O 33.8 µM
COc1cccc(COc2cc3ccccc3nc2C)c1 23.9 µM
CC(=O)c1cccc(NS(=O)(=O)c2cc(-c3cnc(C4CC4)o3)ccc2C)c1 21.3 µM
O=c1cc(C(F)(F)F)[nH]c2ccc(OC(F)(F)F)cc12 9.53 µM
Cc1ccc(/C=C/C(=O)Nc2ccc(Oc3ccccc3)cc2)o1 23.9 µM
Cc1ccc(NS(=O)(=O)c2cc(C(=O)Nc3cccc([N+](=O)[O-])c3)ccc2C)cc1 21.3 µM
CCSC1=NSC2=NC(=O)/C(=C\c3coc4ccccc4c3=O)C(=N)N12 1.69 µM
CCN(CC)c1ccc2nc3ccccc3[n+](CC)c2c1 13.5 µM
Cc1cc(C(=O)CCl)c(C)n1CCc1ccccc1 30.1 µM
CCS(=O)(=O)c1ncc(Cl)c(C(=O)Nc2ccc(S(=O)(=O)N(C)c3ccccc3)cc2)n1 19 µM
O=C(Nc1cccc(S(=O)(=O)Nc2ccc(Cl)cc2)c1)c1ccc2c(c1)OCCO2 16.9 µM
Cc1noc(C)c1COc1ccccc1C(=O)N(C)Cc1ccc(C(C)(C)C)cc1 30.1 µM
C=CCn1c(SCC(=O)c2cccs2)nc2sc(CC)cc2c1=O 21.3 µM
CC(CNC(=O)c1cc(COc2ccc3ncccc3c2)on1)c1ccccc1 (stereo unspecified) 23.9 µM
N#Cc1c(Cl)nsc1NC(=O)c1ccccc1 7.57 µM
N#Cc1cccc(NC(=O)COC(=O)c2cc(S(=O)(=O)Nc3ccccc3Cl)ccc2O)c1 12 µM
CC(C)CC(=O)NC(NC(=S)Nc1sc2c(c1C#N)CCCC2)C(Cl)(Cl)Cl (stereo unspecified) 23.9 µM
Cc1cc(-n2c(C)cc(C(=O)CSc3[nH]c(=O)cc(C(F)(F)F)c3C#N)c2C)no1 9.53 µM
CC(Oc1ccc(Cl)cc1Cl)c1nc(-c2ccc(NC(=O)c3cccnc3)cc2)no1 (stereo unspecified) 21.3 µM
CCn1c(Cl)c(C=O)s/c1=N\S(=O)(=O)c1ccccc1 21.3 µM
COc1cc(NS(=O)(=O)c2ccc(C)cc2C)cc(OC)c1OC 37.9 µM
Cc1ccc(S(=O)(=O)NC(=O)Nc2ccc(N(C)C)cc2)cc1 30.1 µM
COc1ccc(/C=N/NC(=O)c2ccoc2C)cc1COc1c(C)cccc1C 12 µM
c1ccc2c(CSc3ncnc4nc[nH]c34)cccc2c1 30.1 µM

Potency, inactive:
O=C(CCc1ccccc1)N1CCN(Cc2ccc(F)cc2Cl)CC1
O=C(Nc1nc(-c2cccs2)cs1)c1cccc(S(=O)(=O)N2CCCCCC2)c1
O=C1C=C(c2ccc(Cl)c(C(F)(F)F)c2)C[C@@H](c2ccc(F)cc2)C1
N/C(=N\OC(=O)Nc1ccccc1)c1cccc(C(F)(F)F)c1
CCOc1ccc(-n2c(SCC(=O)Nc3cc(C)on3)nc3c(c2=O)SCC3)cc1
Fc1cccc(Cl)c1CNCc1cccnc1
CC(=O)N/C(=C\c1ccc(Cl)cc1)C(=O)O
CCN(C(=O)c1cc2c(=O)n3ccccc3nc2n1C)C1CCCCC1
Cc1cccc(NC(=O)CCN2CCN(C)CC2)c1
CCCCNC(=O)CC1C(=O)N(Cc2ccccc2)C(C)c2nc3ccccc3n21 (stereo unspecified)
Cc1cccc(-c2noc(CN(C)C(=O)c3ccco3)n2)c1
CCN(CCCNC(=O)Cn1ncc2c([nH]c3ccc(C)cc32)c1=O)c1cccc(C)c1
Cc1ccc(NC(=O)Nc2ccc3c(c2)OCO3)c(OC(F)F)c1
CCOc1cc(S(=O)(=O)n2cnc(C)c2)ccc1Cl
CCN(C(=O)CSc1nnc(-c2ccccc2)o1)c1c(N)n(Cc2ccccc2)c(=O)[nH]c1=O
COc1ccc(-c2nc(CS(=O)CC(=O)NCc3ccccc3)c(C)o2)cc1OC (stereo unspecified)
CCOC(=O)c1c(S(=O)(=O)NCC(=O)Nc2cccc(C)c2C)c(C)n(C)c1C
CCOc1ccc(N(CC(=O)NCc2ccc(F)cc2)C(=O)CCC(=O)Nc2nccs2)cc1
Cc1ccc(CCNC(=O)C2CCN(S(=O)(=O)c3cccc4cccnc34)CC2)cc1
COc1ccc(NC(=O)CCNS(=O)(=O)c2ccc3c(c2)CC(C)N3C(C)=O)cc1 (stereo unspecified)
CCCN1C(=O)c2ccc(C(=O)Nc3cc(C)ccc3O)cc2C1=O
NC(=O)c1cc(S(=O)(=O)NCc2ccc(F)cc2)cs1
Cc1ccccc1NC(=O)C1C2CCCCC21 (stereo unspecified)
COc1ccc(CN2CCCN(C)CC2)c(OC)c1C
O=C(NCCS(=O)(=O)N1CCN(c2ccccc2)CC1)C1CC(=O)N(c2ccccc2)C1 (stereo unspecified)
Cc1ccccc1-n1nnnc1SC1CCOC1=O (stereo unspecified)
CCOC(=O)C1=C(C)Nc2ccccc2N=C1NC(=O)c1cc(C)on1
O=C(NCc1cccnc1)c1nc(-c2ccccc2)n(-c2ccccc2)n1
Cc1ccnc(OC(C(=O)O)C(OCCc2ccccc2)(c2ccccc2)c2ccccc2)n1 (stereo unspecified)
CN(C)C(=O)[C@H]1C[C@H]1[C@@H](O)[C@H](CO)NC(=O)[C@H](COCc1ccccc1)NC(=O)OC(C)(C)C
OCCSc1nnc(Nc2ccccc2)s1
Cc1ccc(CCNC(=O)C2CC(c3cc(C(F)(F)F)cc(C(F)(F)F)c3)=NO2)cc1 (stereo unspecified)
O=c1nc(/C=C/c2ccccc2C(F)(F)F)cc(C(F)(F)F)[nH]1
CNC(=S)n1cnc(N)n1
Cc1ccccc1NC(=O)C1(C)Cc2ccccc2C(=O)O1 (stereo unspecified)
COc1ccc(NC(=O)CSc2nc3[nH]c(=O)[nH]c(=O)c3s2)cc1OC
Cc1ccc(NC(=O)c2cccc(OCc3c(C)noc3C)c2)cc1S(=O)(=O)Nc1ccccc1Cl
Cc1ccc(-c2ccc(/C=N/N=C3/NC(=O)C(CC(=O)O)S3)o2)c([N+](=O)[O-])c1 (stereo unspecified)
O=C(CCC(=O)Nc1ccccc1)N/N=C/c1ccncc1
Cn1c(CNC(=O)c2ccc(Cl)cc2)nnc1SCC(=O)NC1CCCC1
N#Cc1nc(-c2ccccc2)oc1N1CCN(C(=O)c2ccco2)CC1
CCCn1c(COc2ccccc2OC)nc2ccccc21
CC(C)C1Nc2ccc(C(=O)N3CCN(c4ccccn4)CC3)cc2NC1=O (stereo unspecified)
CCOC(=O)c1c(NC(=O)CN2C(=O)NC(C)(c3ccc(OC(F)F)cc3)C2=O)sc(C)c1C (stereo unspecified)
CCN(c1cccc(C)c1)S(=O)(=O)c1cn(CC(=O)OC)c2ccc([N+](=O)[O-])cc12
O=C(NC(=S)Nc1ccccc1)c1cc(-c2ccccc2)nc2ccccc12
Cc1ccc(S(=O)(=O)NCCNS(=O)(=O)c2ccc(C)cc2)cc1
O=c1[nH]c(=S)[nH]c2c1CN(Cc1ccc(F)cc1)CC2
Cc1ccc(C)c(N2CCN(S(=O)(=O)c3ccc4c(c3)CC(C)N4C(=O)C3CC3)CC2)c1 (stereo unspecified)
CC(C)Nc1nc(SC(C)C(=O)Nc2ccccc2)nc(N(C)C)n1 (stereo unspecified)
CC(=O)Nc1nc(C)c(Oc2ccc(C)cc2)c(=O)[nH]1
Cn1nnnc1SCC1=C(C(=O)O)N2C(=O)C(NC(=O)C3CC3c3ccccc3)C2SC1 (stereo unspecified)
Cc1ccc(CCNC(=O)CN2C(=O)COc3ccc(S(=O)(=O)N4CCC(C)CC4)cc32)cc1
